In all, about 360,000 compounds went through this assay and about 7,300 (2%) were called active. Only a selection was taken, and actives are over-represented in it overall. Unmarked numbers belong to inactive results. No stated cut-off is given here; in the data, active means inhibition above about 50%; inactive means the rest.
experiment: inhibitors of TWEAK-Fn14 signaling, primary screen, luciferase reporter cells, uHTS (AID 1159606); details: TWEAK-stimulated Fn14 reporter cells, luciferase luminescence, 8 h; at 10 µM; stronger effect = higher value

Row | Compound | inhibition
1 | Cc1ccc(-n2c(SCC(=O)N3CCC(C(=O)O)CC3)nc3ccccc3c2=O)cc1C | 58.6% (active)
2 | Cc1ccc(OCC(=O)Nc2ccccc2Sc2ccc(Cl)cc2)c([N+](=O)[O-])n1 | 13.7%
3 | COc1ccc2occ(C(=O)c3ccc(N=C(C)N(C)C)cc3)c2c1 | -30.2%
4 | CC[C@@H]1Cc2cc(O)ccc2C2=C1c1ccc(O)cc1C[C@H]2CC | 77% (active)
5 | CC(NC(=O)CCC(=O)N1CCN(S(=O)(=O)c2ccc(Cl)cc2)CC1)c1ccccc1 (stereo unspecified) | 4.74%
6 | O=C(Nc1nnc(-c2ccc(F)cc2)s1)c1c(F)cccc1Cl | 5.11%
7 | N#Cc1cccc(NC(=O)COC(=O)c2ccccc2C(=O)c2ccc(Cl)c([N+](=O)[O-])c2)c1 | 99.5% (active)
8 | COc1ccc(N2CC(C(=O)N[C@@H](C)C(=O)N3CCCCC3)CC2=O)cc1 (stereo partly specified) | -3.79%
9 | O=C(NC1CCN(S(=O)(=O)c2ccc(F)cc2)CC1)c1ccccc1 | -13.3%
10 | CCc1ccccc1OCC(=O)Nc1ccc(C)c(S(=O)(=O)N2CCCCCC2)c1 | 12.8%
11 | O=C(Nc1ccc2ccccc2c1)Nc1ccc2snnc2c1 | 74.8% (active)
12 | CC(C)CCOc1ccc(C(=O)C[N+]2(C)CCOCC2)cc1 | -7.15%
13 | Cc1ccc(Cc2c(-c3ccc(Cl)cc3)nc3c4ccccc4ccn23)cc1 | 22%
14 | CCOc1ccc(-c2c(C)n([O-])c3c([n+]2=O)CCCC3)cc1 | -15.2%
15 | O=C(Nc1ccc2c(c1)OCCO2)C1CCCC1 | 92.4% (active)
16 | Cc1ccc(NC(=O)Nc2nnc(-c3ccncc3)s2)cc1 | 54.9% (active)
17 | CC(=O)N1CCN(CC(C)(C)NS(=O)(=O)c2ccc(C)cc2)CC1 | 14%
18 | COc1cccc(NC(=O)Cn2c3ccc(F)cc3c3nc4n(c(=O)c32)CCS4)c1 | 7%
19 | OCCC1CN(Cc2ccc(Oc3ncccn3)cc2)CCN1CCc1ccccc1 (stereo unspecified) | 75.5% (active)
20 | OCCCNc1nccc(-c2cc(Nc3cccc(Cl)c3)ncn2)n1 | 97.3% (active)
21 | COc1cc(C(=O)NCc2nnc(SCC(=O)c3ccc(Cl)cc3)o2)cc(OC)c1OC | -10.8%
22 | Cn1cc(C2OC(=O)c3ccccc32)c2ccccc21 (stereo unspecified) | 38.7%
23 | Cc1c(Cl)c([N+](=O)[O-])nn1CC(=O)NCCCN1CCOCC1 | 55.9% (active)

Row | Compound | inhibition
24 | CCc1nccn1CCC(=O)N1CCCC(N2CCN(c3ccccc3F)CC2)C1 (stereo unspecified) | -3.5%
25 | CCc1ccccc1NC(=O)/C(=C/c1ccccc1)c1ccccc1 | -19.8%
26 | Cc1ccc(-c2nc(C#N)c(NCCCn3ccnc3)o2)cc1 | -18.1%
27 | Cc1ccc(C)c(NC(=O)CN(C)C(=O)c2ccc3ncsc3c2)c1 | 1.46%
28 | C[C@H]1CN([C@@H](C)CO)C(=O)CCCn2cc(nn2)CO[C@@H]1CN(C)S(=O)(=O)c1ccc(-n2cccn2)cc1 | -16.6%
29 | COc1ccc(-c2nc(-c3ccccc3)no2)c(OC)c1 | 96.2% (active)
30 | O=C(Nc1cccc(S(=O)(=O)N2CCCCC2)c1)c1cncc(Br)c1 | 20.6%
31 | N#CCC(=O)Nc1ccc(C(=O)OCC(=O)Nc2sc3c(c2C#N)CCCC3)cc1 | -31.7%
32 | CC(C)C(C(=O)NC1CCCCC1)N(CC1CCCO1)C(=O)CNS(=O)(=O)c1ccc(F)cc1 (stereo unspecified) | 8.87%
33 | CCN(CC)C(=O)CCC(=O)Nc1ccc(C(=O)OC)cc1 | 0.79%
34 | COc1ccc(OC)c(NC(=O)c2ccc3c(c2)CCN3S(C)(=O)=O)c1 | -3.45%
35 | NS(=O)(=O)c1ccc(NC(=O)COC(=O)CCc2c[nH]c3ccccc23)cc1 | -2.39%
36 | Cc1cccc(N2CCN(C(=O)CCS(=O)(=O)c3ccc4c(c3)NC(=O)C(C)S4)CC2)c1C (stereo unspecified) | 50.6% (active)
37 | CC(=O)Nc1ccc(NS(=O)(=O)c2ccc3c(c2)NC(=O)CC(=O)N3)cc1 | 10.3%
38 | COc1cc(CC(=O)Nc2nc(-c3ccc(F)c(F)c3)cs2)cc(OC)c1OC | 60.3% (active)
39 | Nc1nnnn1/N=C/c1cc([N+](=O)[O-])ccc1O | -1.63%
40 | Cc1nn(-c2ccccc2)c(Cl)c1/C=C/C(=O)c1ccc(O)cc1 | 57.3% (active)
41 | NS(=O)(=O)c1ccc(CNC(=O)c2cccc(S(=O)(=O)N3CCc4ccccc43)c2)cc1 | 3.71%
42 | COc1cc(N2C(=O)c3ccccc3C2=O)c(Cl)cc1C(=O)OCC(=O)N1CCOCC1 | 16.7%
43 | CC1(C(=O)NS(=O)(=O)c2cccs2)CCN1C(=O)Cc1ccc(-c2ccccc2)cc1 (stereo unspecified) | 6.14%
44 | O=C(NCc1ccccc1)C1c2ccccc2OCC(=O)N1CCCN1CCOCC1 (stereo unspecified) | -1.12%
45 | N#Cc1ccc(-c2nc3c(Cl)cc(C(F)(F)F)cn3c2Cc2ccccc2C(F)(F)F)cc1 | -2.71%
46 | c1ccc(C(=NNc2nc3ccccc3s2)c2ccccn2)cc1 | 44.1%

Row | Compound | inhibition
47 | COc1cccc(-n2c(=S)[nH]c3c(oc4ccccc43)c2=O)c1 | 22.3%
48 | Cc1ccc(-c2nc3c(C)cc(Br)cn3c2Cc2ccccc2)cc1 | 13.1%
49 | CC(=O)OCC(C)n1c(=O)c2ccccc2n1C(C)=O (stereo unspecified) | 2.6%
50 | COc1cccc(CNc2nc(NCc3cccs3)nc3ccsc23)c1 | -13.7%
51 | CN(C)S(=O)(=O)N1CCC(Oc2cccc(C(=O)NCCCC3CCCC3)c2)CC1 | 57.2% (active)
52 | CCOC(=O)N1CCN(C(c2ccnc3ccccc23)c2nnnn2-c2c(C)cccc2C)CC1 (stereo unspecified) | 8.32%
53 | CCc1ccc(CN(C)C(=O)CCc2nnc(-c3ccc(-c4ccccc4)cc3)o2)nc1 | 35.3%
54 | C/C(=N\NC(=O)c1ccc(C)cc1)C1C(=O)c2ccccc2C1=O | -2.62%
55 | COc1ccc(Cl)cc1S(=O)(=O)N1CCC(O)(c2ccc(Cl)cc2)CC1 | -6.82%
56 | COCCN(C(=O)C(C)N1C(=O)c2ccccc2C1=O)c1c(N)n(CC(C)C)c(=O)[nH]c1=O (stereo unspecified) | 2.19%
57 | CC1CCC(NC(=O)CN(C)S(=O)(=O)c2ccc3c(c2)c(=O)n(C)c(=O)n3C)CC1 (stereo unspecified) | -18.7%
58 | CCOC(=O)c1c(C)oc2cc(Sc3ccccc3)c(O)c(O)c12 | -4.97%
59 | CN(C)NC(=O)c1csnc1-c1c(Cl)cccc1Cl | 4.17%
60 | CCCCc1c(-c2ccc(Cl)cc2)ncn1CCc1ccccc1OC | 26.6%
61 | O=S(=O)(NCCCCCCNS(=O)(=O)c1c(F)cccc1F)c1ccc2c(c1)OCCO2 | 16.7%
62 | CCC1OC(C2CC2)CC2=C1C(=O)OC(C)(C)O2 (stereo unspecified) | 6.62%
63 | Cc1ccc(C(=O)Nc2ccc3c(c2)OCCO3)cc1S(=O)(=O)N1CCOCC1 | -15.2%
64 | O=C(NC(=O)c1ccccc1)Nc1ccccc1O | 50.8% (active)
65 | Cc1cccc(C)c1NC(=O)CN1CCN(c2ccc(F)cc2)CC1 | 0%
66 | COc1ccc(C(=O)OCC(=O)Nc2cccc(C(C)=O)c2)cc1OC | 11.4%
67 | COc1ccc(NC(=O)CN2C(=O)NC(C)(c3ccccc3)C2=O)cn1 (stereo unspecified) | -0.71%
68 | COc1ccc(N2C(=O)C(O)C2c2ccc(C)cc2)cc1 (stereo unspecified) | 6.39%
69 | O=C(NCC(=O)N1CCN(c2ccccc2O)CC1)c1ccc2ccccc2c1 | -22.9%

Row | Compound | inhibition
70 | Cc1ccc(Cn2cc(C(=O)NN)c(=O)c3ccc(F)cc32)cc1 | -2.98%
71 | Cc1noc(C)c1S(=O)(=O)N1CCCC(C(=O)Nc2nccs2)C1 (stereo unspecified) | 4.3%
72 | O=C(COC(=O)c1cc(=O)[nH]c2ccccc12)Nc1nc(-c2cccc(Br)c2)cs1 | 75.8% (active)
73 | C(#CCN1CCOCC1)CCCN1CCOCC1 | -1.19%
74 | Cc1cc2nc(-c3ccc(F)cc3)c(Cc3ccsc3)n2c(C)c1Br | 0.39%
75 | CCN(CC)CCn1cnc2c1c(=O)n(CCOC(=O)c1cc(OC)c(OC)c(OC)c1)c(=O)n2C | -2.5%
76 | Cc1c(CCC(=O)O)c(=O)oc2cc(OCc3ccc(Br)cc3)ccc12 | 6.88%
77 | Cc1ccc2nc(-c3ccco3)c(Cc3cccc(Cl)c3)n2c1 | 10.4%
78 | COc1ccc(C(C#N)Nc2ccccc2C)cc1 (stereo unspecified) | -0.99%
79 | C=CCn1c(SCc2nnc(-c3ccccc3)o2)nnc1C(O)c1ccccc1 (stereo unspecified) | -3.86%
80 | CC(C)(C)c1cc(NC(=O)NN2CCOCC2)nn1-c1c(Cl)cc(Cl)cc1Cl | 4.79%
81 | Cc1ccc(Nc2nc(-c3ccc(O)cc3O)cs2)nc1 | -37.9%
82 | C=CCn1c(SCC(=O)NC(=O)Cc2ccccc2)nc2ccccc2c1=O | 14%
83 | O=C(NCC1CCC(C(=O)O)CC1)OCc1ccccc1 (stereo unspecified) | 3.36%
84 | O=C(Nc1ccc2c(c1)CCC2)c1cccc(S(=O)(=O)N2CCN(c3ccc(F)cc3)CC2)c1 | 65% (active)
85 | COc1ccc2c(c1)CC[C@@H]1[C@@H]2CC[C@]2(C)C(=O)CC[C@@H]12 | -3.91%
86 | COc1ccc(OC)c(CN2C(=O)CCC2(C)c2nnnn2Cc2ccccc2)c1 (stereo unspecified) | -0.14%
87 | CN(C)c1cccc(NC(=O)c2ccc(-c3ccc(F)c(F)c3)c3ccoc23)c1 | -36.6%
88 | OCCN1CCN(C(=S)c2ccc(-c3ccccc3)cc2)CC1 | 54.4% (active)
89 | Cc1ncoc1C(=O)N1CCCC(C(=O)c2ccc3c4c(cccc24)CC3)C1 (stereo unspecified) | -10.9%
90 | O=C(NC1CCCC1)C1c2ccccc2OCC(=O)N1Cc1ccccc1 (stereo unspecified) | 2.4%
91 | COc1ccc(-c2nn(C)c(=O)c3ccccc23)cc1NC(=O)COc1ccccc1 | 71.2% (active)
